# Data from paper PMC7862700, “An all-to-all approach to the identification of sequence-specific readers for epigenetic DNA modifications on cytosine”.
# Experiments:
# Test in all cases: DAPPL (digital affinity profiling via proximity ligation, sequencing); 10 mM Tris-HCl pH 7.5, 50 mM NaCl, 1 mM DTT, 4% glycerol, room temperature, 30 min; GST-TFs on glutathione beads, 16-mer random dsDNA library, 0.1% formaldehyde crosslink after washing; high values mean tight binding
# [1] = target: T1, FLI1 (Homo sapiens, UniProt Q01543 1-452); details: protein: recombinant; tags: N-terminal GST; dsDNA, one strand shown
# T1 sequence: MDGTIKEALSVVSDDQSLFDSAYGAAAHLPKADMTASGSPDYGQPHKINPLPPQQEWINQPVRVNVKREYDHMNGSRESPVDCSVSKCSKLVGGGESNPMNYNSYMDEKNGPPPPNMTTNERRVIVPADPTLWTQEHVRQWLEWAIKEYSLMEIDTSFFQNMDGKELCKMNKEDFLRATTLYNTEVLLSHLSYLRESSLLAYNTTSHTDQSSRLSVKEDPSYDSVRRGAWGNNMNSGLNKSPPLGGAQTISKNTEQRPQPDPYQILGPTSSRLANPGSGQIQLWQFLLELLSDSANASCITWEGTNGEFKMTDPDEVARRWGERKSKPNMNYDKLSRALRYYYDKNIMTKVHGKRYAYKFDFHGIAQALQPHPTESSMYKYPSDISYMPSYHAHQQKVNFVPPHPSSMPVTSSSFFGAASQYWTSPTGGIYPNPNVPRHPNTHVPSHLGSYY
# In short: (§1)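 Human transcription factors carrying a GST fusion were produced in yeast, bound to glutathione beads, tagged with DNA barcodes and pooled together with a tag-only sample. Each pool was held with 200 nmole of a random double-stranded 16-mer DNA library in Tris/NaCl/DTT/glycerol buffer for 30 min at room temperature, then washed, crosslinked in 0.1% formaldehyde, proximity-ligated with BsaI/T4 ligase (1 h, 37 °C), PCR-amplified and sequenced on an Illumina NextSeq500. Binding signal is the read frequency of each hexamer for a given factor divided by its frequency in the tag-only sample.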
# [2] = target: T2, ELK1 (Homo sapiens, UniProt P19419 1-428); details: protein: recombinant; tags: N-terminal GST; dsDNA, one strand shown
# T2 sequence: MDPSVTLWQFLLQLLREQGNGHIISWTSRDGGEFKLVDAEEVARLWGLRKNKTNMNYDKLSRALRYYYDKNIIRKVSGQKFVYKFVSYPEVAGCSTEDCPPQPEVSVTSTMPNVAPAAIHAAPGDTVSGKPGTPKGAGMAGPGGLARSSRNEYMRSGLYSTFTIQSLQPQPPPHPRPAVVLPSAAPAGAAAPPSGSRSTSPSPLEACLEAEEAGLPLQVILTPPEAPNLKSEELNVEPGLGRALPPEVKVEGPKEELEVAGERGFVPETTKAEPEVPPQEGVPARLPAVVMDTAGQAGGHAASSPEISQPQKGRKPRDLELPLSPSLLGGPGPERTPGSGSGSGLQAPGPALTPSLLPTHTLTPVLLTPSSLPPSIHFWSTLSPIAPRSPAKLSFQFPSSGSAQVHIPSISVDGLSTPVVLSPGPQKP
# In short: as §1
# [3] = target: T3, GABPA (Homo sapiens, UniProt Q06546 1-454); details: protein: recombinant; tags: N-terminal GST; dsDNA, one strand shown
# T3 sequence: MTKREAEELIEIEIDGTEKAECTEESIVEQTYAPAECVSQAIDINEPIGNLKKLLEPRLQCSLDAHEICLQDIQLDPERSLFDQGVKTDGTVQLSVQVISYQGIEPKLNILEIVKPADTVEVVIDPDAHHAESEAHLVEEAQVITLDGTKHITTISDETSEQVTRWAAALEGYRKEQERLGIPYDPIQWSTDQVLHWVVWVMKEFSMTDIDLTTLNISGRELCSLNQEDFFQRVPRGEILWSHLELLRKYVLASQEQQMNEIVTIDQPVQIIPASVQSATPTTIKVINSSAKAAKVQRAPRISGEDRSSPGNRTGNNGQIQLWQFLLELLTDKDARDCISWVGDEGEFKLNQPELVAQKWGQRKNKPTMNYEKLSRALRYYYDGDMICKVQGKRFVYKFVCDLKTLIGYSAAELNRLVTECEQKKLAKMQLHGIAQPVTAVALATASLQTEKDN
# In short: as §1
# [4] = target: T4, ERG (Homo sapiens, UniProt P11308 1-479); details: protein: recombinant; tags: N-terminal GST; dsDNA, one strand shown
# T4 sequence: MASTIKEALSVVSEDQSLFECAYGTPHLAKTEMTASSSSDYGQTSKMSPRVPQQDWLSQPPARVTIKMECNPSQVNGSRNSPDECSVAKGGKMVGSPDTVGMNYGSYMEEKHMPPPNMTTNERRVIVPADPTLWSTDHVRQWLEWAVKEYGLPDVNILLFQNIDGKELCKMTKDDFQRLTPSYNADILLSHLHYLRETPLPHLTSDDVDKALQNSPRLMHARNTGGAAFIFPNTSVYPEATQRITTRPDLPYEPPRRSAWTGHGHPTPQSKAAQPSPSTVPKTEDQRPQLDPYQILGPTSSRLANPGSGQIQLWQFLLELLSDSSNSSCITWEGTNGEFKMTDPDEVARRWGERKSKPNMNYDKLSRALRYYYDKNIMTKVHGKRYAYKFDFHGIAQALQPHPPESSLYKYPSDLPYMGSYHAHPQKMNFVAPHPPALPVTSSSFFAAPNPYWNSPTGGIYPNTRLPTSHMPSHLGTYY
# In short: as §1
# [5] = target: ELF1 (Homo sapiens, UniProt P32519 1-619); details: protein: recombinant; tags: N-terminal GST; dsDNA, one strand shown
# Chain of ELF1 (P32519 whole entry): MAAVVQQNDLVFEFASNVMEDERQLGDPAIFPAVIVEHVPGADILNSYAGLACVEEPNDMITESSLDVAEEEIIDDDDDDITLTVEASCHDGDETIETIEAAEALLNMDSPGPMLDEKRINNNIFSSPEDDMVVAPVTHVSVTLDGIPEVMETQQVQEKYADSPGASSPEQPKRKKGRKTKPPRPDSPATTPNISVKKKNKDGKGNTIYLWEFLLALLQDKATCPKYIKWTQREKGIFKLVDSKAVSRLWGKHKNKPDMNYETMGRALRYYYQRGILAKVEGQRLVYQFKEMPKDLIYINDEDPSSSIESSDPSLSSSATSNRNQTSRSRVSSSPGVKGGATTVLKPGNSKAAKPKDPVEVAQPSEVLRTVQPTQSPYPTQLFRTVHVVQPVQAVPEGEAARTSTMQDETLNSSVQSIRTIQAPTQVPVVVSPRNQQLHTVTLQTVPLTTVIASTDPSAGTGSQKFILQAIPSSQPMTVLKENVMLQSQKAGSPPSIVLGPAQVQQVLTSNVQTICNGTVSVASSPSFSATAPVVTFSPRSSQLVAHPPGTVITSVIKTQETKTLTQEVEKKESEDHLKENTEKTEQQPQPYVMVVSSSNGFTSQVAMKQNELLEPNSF
# In short: as §1
# [6] = target: T5, EHF (Homo sapiens, UniProt Q9NZC4 1-300); details: protein: recombinant; tags: N-terminal GST; dsDNA, one strand shown
# T5 sequence: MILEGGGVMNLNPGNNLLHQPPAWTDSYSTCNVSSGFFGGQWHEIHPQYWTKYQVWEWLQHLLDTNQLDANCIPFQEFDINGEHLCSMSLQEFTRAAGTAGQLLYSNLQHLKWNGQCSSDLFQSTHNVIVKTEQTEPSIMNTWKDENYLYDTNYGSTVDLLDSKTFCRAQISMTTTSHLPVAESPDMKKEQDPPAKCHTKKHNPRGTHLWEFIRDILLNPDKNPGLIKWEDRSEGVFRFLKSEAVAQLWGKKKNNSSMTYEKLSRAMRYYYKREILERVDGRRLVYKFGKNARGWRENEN
# In short: as §1
# [7] = target: SPI1 (Homo sapiens, UniProt P17947 1-270); details: protein: recombinant; tags: N-terminal GST; dsDNA, one strand shown
# In short: as §1
# [8] = target: SPIB (Homo sapiens, UniProt Q01892 1-262); details: protein: recombinant; tags: N-terminal GST; dsDNA, one strand shown
# Chain of SPIB (Q01892 whole entry): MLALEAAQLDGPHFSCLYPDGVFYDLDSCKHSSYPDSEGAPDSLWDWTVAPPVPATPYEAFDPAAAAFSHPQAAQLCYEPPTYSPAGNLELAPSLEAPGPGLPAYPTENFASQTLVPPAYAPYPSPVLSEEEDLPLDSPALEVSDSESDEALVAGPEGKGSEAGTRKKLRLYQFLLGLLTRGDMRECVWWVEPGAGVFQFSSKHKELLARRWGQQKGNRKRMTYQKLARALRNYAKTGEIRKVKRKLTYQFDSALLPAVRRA
# In short: as §1
# [9] = target: T6, ELK3 (Homo sapiens, UniProt P41970 1-407); details: protein: recombinant; tags: N-terminal GST; dsDNA, one strand shown
# T6 sequence: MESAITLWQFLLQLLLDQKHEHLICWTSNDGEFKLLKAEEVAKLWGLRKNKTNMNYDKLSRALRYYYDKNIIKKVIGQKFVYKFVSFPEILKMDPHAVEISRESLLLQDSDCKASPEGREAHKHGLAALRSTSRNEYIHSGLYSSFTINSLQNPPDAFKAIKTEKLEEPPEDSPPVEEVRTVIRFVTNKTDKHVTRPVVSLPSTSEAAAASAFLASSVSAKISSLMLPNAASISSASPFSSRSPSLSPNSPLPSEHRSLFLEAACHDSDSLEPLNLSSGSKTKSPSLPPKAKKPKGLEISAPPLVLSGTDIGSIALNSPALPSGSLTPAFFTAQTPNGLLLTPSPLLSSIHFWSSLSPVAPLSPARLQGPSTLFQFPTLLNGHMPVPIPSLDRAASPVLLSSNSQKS
# In short: as §1
# [10] = target: T7, FEV (Homo sapiens, UniProt Q99581 1-238); details: protein: recombinant; tags: N-terminal GST; dsDNA, one strand shown
# T7 sequence: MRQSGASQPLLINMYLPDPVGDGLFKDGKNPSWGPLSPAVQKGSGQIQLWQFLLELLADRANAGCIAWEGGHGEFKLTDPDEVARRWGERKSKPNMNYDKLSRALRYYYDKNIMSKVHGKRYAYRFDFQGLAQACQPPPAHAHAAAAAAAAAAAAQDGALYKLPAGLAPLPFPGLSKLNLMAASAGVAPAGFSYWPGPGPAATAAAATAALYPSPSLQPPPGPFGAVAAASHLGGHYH
# In short: as §1
# [11] = target: ETV5 (Homo sapiens, UniProt P41161 1-510); details: protein: recombinant; tags: N-terminal GST; dsDNA, one strand shown
# Chain of ETV5 (P41161 whole entry): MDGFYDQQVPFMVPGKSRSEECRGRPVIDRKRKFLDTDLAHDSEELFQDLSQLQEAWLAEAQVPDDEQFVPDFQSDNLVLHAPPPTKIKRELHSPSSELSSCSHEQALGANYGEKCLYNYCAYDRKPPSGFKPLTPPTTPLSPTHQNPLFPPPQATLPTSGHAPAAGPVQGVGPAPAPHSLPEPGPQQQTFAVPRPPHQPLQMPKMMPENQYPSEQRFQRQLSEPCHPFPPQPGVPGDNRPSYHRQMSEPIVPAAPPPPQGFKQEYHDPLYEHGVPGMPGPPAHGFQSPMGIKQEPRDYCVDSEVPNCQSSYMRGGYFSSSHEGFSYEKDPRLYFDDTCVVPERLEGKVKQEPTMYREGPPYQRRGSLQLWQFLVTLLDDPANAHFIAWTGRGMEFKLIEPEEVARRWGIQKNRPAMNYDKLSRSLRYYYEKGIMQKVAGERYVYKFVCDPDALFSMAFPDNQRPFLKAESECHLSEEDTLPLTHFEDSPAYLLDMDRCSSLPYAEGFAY
# In short: as §1
# [12] = target: HSF1 (Homo sapiens, UniProt Q00613 1-529); details: protein: recombinant; tags: N-terminal GST; chain copies: 3; dsDNA, one strand shown
# Chain of HSF1 (Q00613 whole entry): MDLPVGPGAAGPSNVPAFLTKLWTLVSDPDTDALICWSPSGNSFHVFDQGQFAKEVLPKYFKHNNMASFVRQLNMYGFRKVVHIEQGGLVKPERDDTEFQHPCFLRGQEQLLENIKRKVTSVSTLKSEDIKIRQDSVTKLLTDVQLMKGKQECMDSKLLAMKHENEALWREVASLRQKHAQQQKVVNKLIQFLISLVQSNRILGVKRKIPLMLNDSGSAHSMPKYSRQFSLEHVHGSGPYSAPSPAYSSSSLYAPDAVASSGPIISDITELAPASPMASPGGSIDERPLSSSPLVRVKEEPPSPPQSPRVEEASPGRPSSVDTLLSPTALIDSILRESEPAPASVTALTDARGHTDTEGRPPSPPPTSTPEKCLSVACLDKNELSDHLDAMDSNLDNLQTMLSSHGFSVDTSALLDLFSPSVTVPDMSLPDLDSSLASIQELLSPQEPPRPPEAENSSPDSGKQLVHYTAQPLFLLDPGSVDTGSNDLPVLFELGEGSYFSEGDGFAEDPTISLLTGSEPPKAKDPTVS
# In short: as §1
# [13] = target: T8, SPIC (Homo sapiens, UniProt Q8N5J4 1-248); details: protein: recombinant; tags: N-terminal GST; dsDNA, one strand shown
# T8 sequence: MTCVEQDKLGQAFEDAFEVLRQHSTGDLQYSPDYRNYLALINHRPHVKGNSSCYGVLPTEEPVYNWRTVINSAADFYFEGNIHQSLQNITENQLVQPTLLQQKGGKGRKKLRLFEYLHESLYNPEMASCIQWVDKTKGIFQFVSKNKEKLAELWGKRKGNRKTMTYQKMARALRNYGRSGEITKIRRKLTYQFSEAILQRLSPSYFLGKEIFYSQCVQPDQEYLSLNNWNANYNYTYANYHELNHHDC
# In short: as §1
# [14] = target: ELF4 (Homo sapiens, UniProt Q99607 1-663); details: protein: recombinant; tags: N-terminal GST; dsDNA, one strand shown
# Chain of ELF4 (Q99607 whole entry): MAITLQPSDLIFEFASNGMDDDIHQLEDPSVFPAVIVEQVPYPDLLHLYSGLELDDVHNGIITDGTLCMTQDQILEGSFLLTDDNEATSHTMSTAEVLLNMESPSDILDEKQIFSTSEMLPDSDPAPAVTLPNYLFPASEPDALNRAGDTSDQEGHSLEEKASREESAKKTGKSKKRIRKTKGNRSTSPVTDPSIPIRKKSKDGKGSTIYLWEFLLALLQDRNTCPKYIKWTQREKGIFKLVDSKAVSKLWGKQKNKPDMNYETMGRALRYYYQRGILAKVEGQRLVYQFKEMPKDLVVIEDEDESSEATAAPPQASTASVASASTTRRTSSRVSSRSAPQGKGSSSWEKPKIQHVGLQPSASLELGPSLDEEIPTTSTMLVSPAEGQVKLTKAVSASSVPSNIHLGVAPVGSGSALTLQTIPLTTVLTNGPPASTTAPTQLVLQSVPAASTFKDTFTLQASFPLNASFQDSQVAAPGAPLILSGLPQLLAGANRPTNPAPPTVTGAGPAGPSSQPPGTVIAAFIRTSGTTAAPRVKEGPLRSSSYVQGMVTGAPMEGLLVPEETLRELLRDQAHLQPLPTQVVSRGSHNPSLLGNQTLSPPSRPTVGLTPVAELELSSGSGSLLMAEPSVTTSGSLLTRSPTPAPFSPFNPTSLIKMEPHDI
# In short: as §1
# [15] = target: T9, ELK4 (Homo sapiens, UniProt P28324-2 1-405); details: protein: recombinant; tags: N-terminal GST; dsDNA, one strand shown
# T9 sequence: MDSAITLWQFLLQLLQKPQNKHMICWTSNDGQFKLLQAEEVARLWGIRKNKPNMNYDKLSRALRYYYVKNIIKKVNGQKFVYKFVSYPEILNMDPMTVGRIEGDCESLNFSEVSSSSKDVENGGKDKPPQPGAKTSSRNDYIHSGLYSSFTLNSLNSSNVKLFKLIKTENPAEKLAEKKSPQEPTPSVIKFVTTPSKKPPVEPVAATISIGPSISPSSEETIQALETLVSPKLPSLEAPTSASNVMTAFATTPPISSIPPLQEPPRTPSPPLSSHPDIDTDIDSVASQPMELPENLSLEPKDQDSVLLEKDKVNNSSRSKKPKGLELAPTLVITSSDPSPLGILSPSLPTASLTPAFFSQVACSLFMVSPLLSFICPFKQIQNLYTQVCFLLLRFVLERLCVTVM
# In short: as §1
# [16] = target: T10, ETV2 (Homo sapiens, UniProt O00321 1-342); details: protein: recombinant; tags: N-terminal GST; dsDNA, one strand shown
# T10 sequence: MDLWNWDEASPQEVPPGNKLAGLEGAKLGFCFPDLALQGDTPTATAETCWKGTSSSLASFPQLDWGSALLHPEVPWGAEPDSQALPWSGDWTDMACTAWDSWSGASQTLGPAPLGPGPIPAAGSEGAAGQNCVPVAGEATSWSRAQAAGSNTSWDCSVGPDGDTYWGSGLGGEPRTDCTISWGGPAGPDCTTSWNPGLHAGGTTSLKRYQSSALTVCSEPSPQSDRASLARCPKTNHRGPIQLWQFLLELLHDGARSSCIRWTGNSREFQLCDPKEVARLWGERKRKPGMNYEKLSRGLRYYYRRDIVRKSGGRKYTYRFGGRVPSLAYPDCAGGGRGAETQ
# In short: as §1
# [17] = target: CRX (Homo sapiens, UniProt O43186 1-299); details: protein: recombinant; tags: N-terminal GST; dsDNA, one strand shown
# Chain of CRX (O43186 whole entry): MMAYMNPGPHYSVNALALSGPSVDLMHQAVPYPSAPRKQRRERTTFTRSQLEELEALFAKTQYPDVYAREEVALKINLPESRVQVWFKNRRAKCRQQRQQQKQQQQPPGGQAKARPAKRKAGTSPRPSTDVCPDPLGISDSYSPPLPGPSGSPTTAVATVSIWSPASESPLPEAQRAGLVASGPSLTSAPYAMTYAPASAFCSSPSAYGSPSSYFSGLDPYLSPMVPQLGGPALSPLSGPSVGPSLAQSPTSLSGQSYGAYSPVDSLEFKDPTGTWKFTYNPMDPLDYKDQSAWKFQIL
# In short: as §1
# [18] = target: ETV1 (Homo sapiens, UniProt P50549 1-477); details: protein: recombinant; tags: N-terminal GST; dsDNA, one strand shown
# Chain of ETV1 (P50549 whole entry): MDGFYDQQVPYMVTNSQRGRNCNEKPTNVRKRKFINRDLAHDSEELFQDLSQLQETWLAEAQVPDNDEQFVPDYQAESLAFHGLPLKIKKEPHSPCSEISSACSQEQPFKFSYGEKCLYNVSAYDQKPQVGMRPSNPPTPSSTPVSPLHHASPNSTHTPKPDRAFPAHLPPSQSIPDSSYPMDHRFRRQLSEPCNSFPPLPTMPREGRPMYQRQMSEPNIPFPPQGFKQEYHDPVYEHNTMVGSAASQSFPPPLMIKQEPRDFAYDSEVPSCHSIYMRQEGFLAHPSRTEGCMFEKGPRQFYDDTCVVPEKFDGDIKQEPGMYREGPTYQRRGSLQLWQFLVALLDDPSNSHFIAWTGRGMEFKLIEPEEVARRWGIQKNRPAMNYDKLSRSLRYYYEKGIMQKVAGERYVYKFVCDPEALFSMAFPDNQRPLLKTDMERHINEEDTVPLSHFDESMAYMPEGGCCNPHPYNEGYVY
# In short: as §1
sequence,measurement,setting,value
CGATAA,binding signal,[1],"1.12 fold enrichment (6-mer frequency, TF over GST control)"
same,binding signal,[2],"1.02 fold enrichment (6-mer frequency, TF over GST control)"
same,binding signal,[3],"1.06 fold enrichment (6-mer frequency, TF over GST control)"
same,binding signal,[4],"1.09 fold enrichment (6-mer frequency, TF over GST control)"
same,binding signal,[5],"1.08 fold enrichment (6-mer frequency, TF over GST control)"
same,binding signal,[6],"1.03 fold enrichment (6-mer frequency, TF over GST control)"
same,binding signal,[7],"1.08 fold enrichment (6-mer frequency, TF over GST control)"
same,binding signal,[8],"1.19 fold enrichment (6-mer frequency, TF over GST control)"
same,binding signal,[9],"1.2 fold enrichment (6-mer frequency, TF over GST control)"
same,binding signal,[10],"1.02 fold enrichment (6-mer frequency, TF over GST control)"
same,binding signal,[11],"1.04 fold enrichment (6-mer frequency, TF over GST control)"
same,binding signal,[12],"1.51 fold enrichment (6-mer frequency, TF over GST control)"
same,binding signal,[13],"1.12 fold enrichment (6-mer frequency, TF over GST control)"
same,binding signal,[14],"1.16 fold enrichment (6-mer frequency, TF over GST control)"
same,binding signal,[15],"1.1 fold enrichment (6-mer frequency, TF over GST control)"
same,binding signal,[16],"1.19 fold enrichment (6-mer frequency, TF over GST control)"
same,binding signal,[17],"1.75 fold enrichment (6-mer frequency, TF over GST control)"
same,binding signal,[18],"1.09 fold enrichment (6-mer frequency, TF over GST control)"
